Results taken from PubChem BioAssay (NCATS).
Records with an inconclusive call do not appear. Values without a mark were called inactive. Activity calls are given as the source filed them. The call rests on the fitted dose curve; in most records, active means well fitted inhibition curve with a large enough effect; inconclusive means small, poorly fitted or top-dose-only effect; inactive means flat fitted curve, though single readings scatter.

Test system: CRL-7250
Experiment: Cytotoxic Profiling of Annotated Libraries Using Quantitative High-Throughput Screening (AID 1296008); further: nearly all actives have a fitted effect of over 60% in size
Settings: Five cell lines viability, CellTiter-Glo ATP luminescence, 48-72 h; max response: active compounds read low
In short: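 Cytotoxicity was measured as CellTiter-Glo ATP luminescence, read after 10 min at room temperature. Compound treatment of the cells lasted 48 or 72 hr at 37 degrees Celsius in a qHTS format.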
On the % scale 0 is the no-effect control and ±100 the full control effect; potency means the concentration at half of the fitted maximal effect.

| Compound | max response [%] | Potency | outcome |
| --- | --- | --- | --- |
| CS(=O)(=O)N(CC(=O)NCC1CC1)c1cc(C(F)(F)F)ccc1Cl | -0.912 |  |  |
| OC1CCC(Nc2ncc3nc(Nc4c(F)cc(F)cc4F)n([C@H]4CCOC4)c3n2)CC1 (some centres undefined) | -2.71 |  |  |
| CC1=CC(=O)CC(C)(C)C1/C=C/C(C)O[C@@H]1O[C@H](CO)[C@@H](O)[C@H](O)[C@H]1O[C@@H]1OC[C@](O)(CO)[C@H]1O (some centres undefined) | -0.149 |  |  |
| CC(C)NCC(C(=O)N1CCN(c2ncnc3c2C(C)CC3O)CC1)c1ccc(Cl)cc1 (centres undefined) | -1.68 |  |  |
| CC(C)(C)Nc1nc(Nc2ccc(C(N)=O)cc2)cc(N)c1C#N |  | 13 µM (active) |  |
| CC(=O)c1ccc2c(c1)C(O)C(C(C)(C)O)O2 (centres undefined) | -0.999 |  |  |
| CCC1C(=O)N(C)c2cnc(Nc3ccc(C(=O)NC4CCC(N5CCN(CC6CC6)CC5)CC4)cc3OC)nc2N1C(C)C (centres undefined) |  | 4.61 µM (active) |  |
| COC(=O)C1=CO[C@@H](O[C@@H]2O[C@H](CO)[C@@H](O)[C@H](O)[C@H]2O)C2C1C(=O)C[C@H]2C (some centres undefined) | -1.68 |  |  |
| N#C[C@@H]1C[C@H](F)CN1C(=O)CNC1[C@H]2CN(C(=O)c3ccc(F)cc3)C[C@@H]12 (some centres undefined) | -1.2 |  |  |
| CC(=O)O[C@@](C)(C(=O)/C=C/C(C)(C)O)[C@H]1[C@H](O)C[C@@]2(C)[C@@H]3CC=C4[C@@H](C=C(O)C(=O)C4(C)C)[C@]3(C)C(=O)C[C@]12C |  | 2.82 µM (active) |  |
| C[C@@]12C[C@]3(O)O[C@H](O1)[C@]1(COC(=O)c4ccccc4)[C@H]3C[C@@]12O[C@@H]1O[C@H](CO)[C@@H](O)[C@H](O)[C@H]1O | 0.654 |  |  |
| COc1ccc(-n2[nH]c(=O)c3[nH]c4cc(Cl)ccc4c(=O)c3c2=O)c(C)c1 | 1.23 |  |  |
| COc1cc(C)c(C(=O)O[C@H]2[C@@H](OC(C)=O)[C@H](n3ccc(=O)[nH]c3=O)O[C@@H]2CO)c(OC)c1 | -2.01 |  |  |
| CC1=C(CO)C(=O)O[C@@H]([C@@H](C)[C@H]2CC[C@H]3[C@@H]4C[C@H]5O[C@]56[C@@H](O)C=CC(=O)[C@]6(C)[C@H]4CC[C@]23C)C1 |  | 3.99 µM (active) |  |
| CC1=C(CCC(C)O[C@@H]2O[C@H](CO)[C@@H](O)[C@H](O)[C@H]2O)C(C)(C)CCC1=O (some centres undefined) | -22.3 |  |  |
| O=C(O)c1ccccc1NCCc1ccccc1 | 4.16 |  |  |
| CC1=CC(=O)C2(OC3OC(C)C(O)C(OC(=O)/C=C/c4ccccc4)C3O)C=COC(OC3OC(CO)C(O)C(O)C3O)C12 (centres undefined) | -3.56 |  |  |
| O=C1NC(Cc2ccccc2)C(=O)N2CCCC12 (centres undefined) |  |  | inactive |
| OC[C@H]1O[C@@H](OCCc2ccccc2)[C@H](O[C@@H]2OC[C@](O)(CO)[C@H]2O)[C@@H](O)[C@@H]1O | -6.82 |  |  |
| CCC(=O)O[C@H]1C(C)(C)[C@H]([C@@H](O)C(=O)OC)[C@]2(C)C(=O)[C@@]1(O)[C@H]1O[C@]13C1CC(=O)O[C@@H](c4ccoc4)[C@]1(C)CCC32 (some centres undefined) | 0.287 |  |  |
| C=CC1(C)C=C2CCC3C(C)(C)C(O[C@@H]4O[C@@H](CO)[C@H](O)[C@H]4O)CCC3(C)C2CC1O[C@@H]1O[C@H](C)[C@H](O)[C@H](O)[C@H]1O (some centres undefined) | -0.496 |  |  |
| C/C1=C\CCC2=C[C@@H](OC2=O)c2c(C)coc2C1 | 1.59 |  |  |
| CC(C)C1=CC2C(CC[C@]2(C)O)[C@](C)(O)CC1 (some centres undefined) | -11.6 |  |  |
| CC(C)CC(=O)O[C@@H]1OC=C(CO[C@@H]2O[C@H](CO)[C@@H](O)[C@H](O)[C@H]2O)[C@H]2[C@@H]3O[C@H]3[C@@](O)(CO)[C@@H]12 | -0.109 |  |  |
| CC(C)=CCC/C(C)=C/CO[C@@H]1O[C@H](CO)[C@@H](OC(=O)/C=C/c2ccc(O)cc2)[C@H](O[C@@H]2O[C@@H](C)[C@H](O)[C@@H](O)[C@H]2O)[C@H]1O | 0.478 |  |  |
| Cc1cn(C2C=CC(CO)O2)c(=O)[nH]c1=O (centres undefined) | -8.63 |  |  |
| C=C1C[C@]23C[C@H]1[C@@H](O)C[C@H]2[C@@]12C=C[C@H](O)[C@@](C)(C(=O)O1)[C@H]2[C@@H]3C(=O)O | 0.0204 |  |  |
| C/C=C/c1cc(OC)c2c(c1)[C@@H](C)[C@@H](c1ccc(O)c(OC)c1)O2 | -4.41 |  |  |
| CC1CC(=O)C2=C(CCC3(O)C(O)c4c(O)cccc4C(=O)C23O)C1 (centres undefined) | -7.17 |  |  |
